Several values for one entry are separate records, joined by “and”; a condition that tells them apart may be missing. Equal entries are not always repeated. In all, about 360,000 compounds went through this assay and about 9,100 (2.5%) were called active. Not shown: some 4% with an inconclusive outcome. The list comes from a sample in which actives are over-represented; it also holds similar structures and randomly drawn compounds. Unmarked numbers belong to inactive results. No stated cut-off is given here; in the data, active means max response below about -50%; inconclusive means no clear call, values can overlap the other calls; inactive means above that.
On the % scale 0 is the no-effect control and ±100 the full control effect.

Sequence of D(3) dopamine receptor (Homo sapiens) (P35462 whole entry, looked up): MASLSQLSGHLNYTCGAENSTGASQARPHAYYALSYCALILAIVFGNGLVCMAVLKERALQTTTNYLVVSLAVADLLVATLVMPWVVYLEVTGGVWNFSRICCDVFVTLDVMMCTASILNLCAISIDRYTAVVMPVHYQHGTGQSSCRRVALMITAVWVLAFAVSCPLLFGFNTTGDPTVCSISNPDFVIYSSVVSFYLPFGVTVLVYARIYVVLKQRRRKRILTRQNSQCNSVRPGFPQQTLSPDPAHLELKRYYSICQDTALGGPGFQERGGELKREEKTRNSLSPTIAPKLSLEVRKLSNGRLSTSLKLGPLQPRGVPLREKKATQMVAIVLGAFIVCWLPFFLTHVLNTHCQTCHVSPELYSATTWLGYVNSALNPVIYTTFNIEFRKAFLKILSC

This test has as its target D(3) dopamine receptor (Homo sapiens) (UniProt P35462). Description: qHTS of D3 Dopamine Receptor Antagonist: qHTS. The conditions noted are these: D3R cells, DiscoveRx beta-arrestin luminescence, antagonist mode; hits give low values. In outline:
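Cells expressing the human receptor were seeded at 1500 cells/well, incubated overnight at 37 degrees C in 5% CO2, then exposed to library compounds with dopamine controls for 90 minutes at 37 degrees C before luminescent detection.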
(In qHTS, concentration-response curves come from the screen itself.)
In the case of `CC(=O)Oc1ccc(Cn2c(C)c(C(=O)NCc3ccc(C#N)cc3)sc2=O)cc1`, the max response, negative = inhibition is -1.7%. Next, `CSCCC(C(=O)NC(C)(C)C)n1c(-c2ccccc2)nc2ccccc21` (stereo not given): -15.5%. On to `C=C1C(=O)[C@]23C[C@H]1CCC2[C@@]1(C)C(C[C@@H]3O)[C@](C)(C(=O)O)CC[C@@H]1O` (stereo not given in full), for which the max response, negative = inhibition was -16.7%.

Take `COC(=O)[C@]12CCCCC=C1N(Cc1cccc3ccccc13)C(=O)[C@H](CC(=O)N1CCOCC1)C2`: the max response, negative = inhibition is -10.3%. Regarding `CC(=O)NN=C(C)c1ccc(NC(=O)C2CC2)cc1`, the max response, negative = inhibition was 3.77%. For the molecule `CC1(C(=O)Nc2ccc3c(c2)OCCO3)CSCC(=O)N1CCOc1ccccc1` (stereo not given), the max response, negative = inhibition is -1.68%. Then `Cc1nccn1-c1ccc(NC(=O)[C@H]2O[C@@H](n3ccc(=O)[nH]c3=O)[C@H](O)[C@@H]2O)cc1`, with 23.4%; and `O=C(Nc1ccc(F)cc1)c1ccc(S(=O)(=O)NCc2cccnc2)cc1`, with 8.92%; and `COc1cc(NS(=O)(=O)c2ccc3ccccc3c2)c2ncccc2c1`, with -25.7%. Next, `O=C(NCCNc1ccc([N+](=O)[O-])cc1)c1cccc2c(Br)cccc12`: -58.2% (active); `O=C(c1cc(S(=O)(=O)N2CCOCC2)ccc1Cl)N1CCOCC1`: -16%. Take `COC(=O)[C@H]1[C@H]2C[C@H]3c4[nH]c5ccccc5c4CCN3C[C@@H]2CC[C@@H]1O`: the max response, negative = inhibition was -113% (active) and -60.5% (active).

For the molecule `Cc1nn(C)cc1CNC(=O)Nc1ccc(Cl)cc1`, the max response, negative = inhibition was 6.1%. Turning to `CN(CC#CCC(c1ccccc1)c1ccccc1)C(C)(C)C`, the max response, negative = inhibition was -61.6% (active).

For the molecule `Cc1ccc(S(=O)(=O)NC(=O)N2CCCC(C)(C)C2)cc1`, the max response, negative = inhibition was 2.79%. In the case of `CCCS(=O)(=O)NC(=O)C1(C)CCCN(C(=O)c2ccnc(Cl)c2)C1` (stereo not given), the max response, negative = inhibition is -5.74%. Then `COc1ccc(NC(=O)NC2CC3CCCC(C2)N3Cc2ccccc2)cc1` (stereo not given), with -65.9% (active); and `OC[C@@H]1CN(C2CCCC2)C[C@H](n2cnc3c(NC4CCC4)ncnc32)O1`, with -7.86%; and `Cc1ccc(NC(=O)CSc2sc3c(O)cc(=O)[nH]c3c2C#N)cc1C`, with 12.7%.

With `COc1ccc(-c2cc(NC=O)c3ncc(-c4cc(OC)c(OC)c(OC)c4)n3c2)c(OC)c1`, the max response, negative = inhibition is 36.6%. Next, `Nc1cccc(-c2cncc(N3CCN(Cc4ccccn4)CC3)n2)c1`: -4.86%.

Consider `COc1cccc(NC(=O)N(C)C[C@@H]2Oc3ncc(Br)cc3C(=O)N([C@@H](C)CO)C[C@H]2C)c1`, for which the max response, negative = inhibition was -24.9%. Take `O=C(O)c1ccccc1-c1cccc2nncn12`: the max response, negative = inhibition was 0%.

For the molecule `CCNC(=S)NNC(=O)C1CCN(Cc2ccccc2)CC1`, the max response, negative = inhibition was -27.2%. Take `COc1cccc(C(NC(C)=O)c2nc(-c3ccccc3OC)cs2)c1` (stereo not given): the max response, negative = inhibition was 0%.

Take `Cc1ccc(S(=O)(=O)N2CCN(S(=O)(=O)N3CCOCC3)CC2)cc1`: the max response, negative = inhibition is -75.3% (active). Then `CC1CCCN(CC(O)COCc2ccccc2)C1` (stereo not given), with -0.0789%; and `Cn1c(CNC(=O)c2ccco2)nnc1SCC(=O)N1CCN(c2ccccc2)CC1`, with 9.96%; and `CCOC(=O)[C@]12CCCC=C1N(CCC1=CCCCC1)C(=O)[C@H](CC(=O)NCCCCc1ccccc1)C2`, with -12.8%. Then `COc1ccccc1Cc1c(-c2ccc(Cl)cc2)nc2ccc(Cl)cn12`, with 6.17%. As for `Cc1ccc(F)c(S(=O)(=O)NC(=O)C2(C)CCN2C(=O)c2ccco2)c1` (stereo not given), the max response, negative = inhibition was 0%. Next, `COc1ccc(CNC(=O)c2ccc(-c3cccnc3)c3ccoc23)cc1OC`: 57.4%; `CCNC(=O)C1(C)CCCN(C(=O)c2ccc3ccccc3n2)C1` (stereo not given): 0%; `CC(Nc1nc(N2CCCC2)nc2ccccc12)c1ccccc1` (stereo not given): -74.8% (active). `Cc1cc(C)c(OCCN2CC(C)OC(C)C2)c(Br)c1` (stereo not given): the max response, negative = inhibition is -21.2%. Then `O=C1NC[C@H](Cc2ccc(O)cc2)N(C[C@@H]2CCCN2C[C@H](Cc2ccccc2)N2C[C@H](Cc3ccccc3)N(CC3CCCCC3)C(=O)C2=O)C1=O`, with 8.41%; and `Cc1cc(C)nc(N(C#N)CC(=O)Nc2ccccc2)n1`, with -15.5%; and `COc1ccc(CC(=O)N/N=C/c2cc([N+](=O)[O-])cc(Br)c2O)cc1`, with -79.9% (active). Then `Cc1noc(C)c1C(=O)N1CCC1(C)C(=O)NS(=O)(=O)c1ccc(C#N)cc1` (stereo not given), with 13.1%; and `COCCNC(=O)c1cc2c(Br)ccc(Br)c2nc1N`, with -12.2%; and `CCOC(=O)[C@]12CCCC=C1N(Cc1cccc3ccccc13)C(=O)[C@H](CC(=O)NCC13CC4CC(CC(C4)C1)C3)C2`, with -25.2%. Next, `CCN(CC)CCN(C)C(c1ccnc2ccccc12)c1nnnn1-c1ccc2c(c1)OCCO2` (stereo not given): 0%. Take `COc1ccc(NC(=O)C2Cc3c(-c4ccc(Cl)cc4)ccnc3O2)cc1` (stereo not given): the max response, negative = inhibition was 28.4%.

As for `COc1ccc(C(O)C(O)(C(=O)OC(C)C)c2ccc(C)cc2)cc1` (stereo not given), the max response, negative = inhibition was -17.4%.

As to `CSCCC(c1nnnn1Cc1ccccc1)N1CCN(C/C=C/c2ccccc2)CC1` (stereo not given), the max response, negative = inhibition was -87.8% (active).

As for `CC1(C(=O)NCc2ccco2)Cc2c(-c3ccc4c(c3)OCO4)ccnc2O1` (stereo not given), the max response, negative = inhibition is 5.33%. Then `CCOC1=C2CN(S(=O)(=O)c3ccc(C)cc3)[C@H](c3cccs3)C[C@H]2[C@H]2C(=O)N(c3ccccc3)C(=O)[C@H]2C1`, with -26.5%. Next, `c1ccc(-n2nnnc2NC2CCCCCC2)cc1`: -9.29%; `Cc1ccc2cccc([N+](=O)[O-])c2n1`: 0%; `Nc1ccccc1-c1nc2ccncc2[nH]1`: -1.55%.

For the molecule `CC(=O)Nc1cccc(-c2cc(NC=O)c3ncc(-c4ccc(F)c(Cl)c4)n3c2)c1`, the max response, negative = inhibition is 58.6%. Then `CC1CCCC(C)N1C(=O)COC(=O)c1ccccc1C(=O)c1ccccc1` (stereo not given), with -17.2%; and `CC(C)(C)NC(=O)C(CCc1ccccc1)n1c(=O)c(-c2ccccc2)nc2ccccc21` (stereo not given), with -66.1% (active). Next, `CCCC/C=C/c1cccc2nncn12`: 11.2%. Consider `COc1ccc(-c2nc(CS(=O)CC(=O)NCc3cccnc3)c(C)o2)cc1OC` (stereo not given), for which the max response, negative = inhibition is -53.3% (active). Next, `COc1ccc(-c2csc(Nc3cccc(C)n3)n2)cc1OC`: 42.5%; `O=C(c1ccco1)N1CCN(CCOc2ccccc2)CC1`: -16.8%; `COc1ccc(/C(N)=N/OC(=O)Cc2ccccc2)cc1`: -0.193%. Next, `CCCNC(=O)C1(C)CCCN(Cc2c(C)nn(-c3ccccc3)c2C)C1` (stereo not given): 19.2%; `O=C(NCc1ccccc1)C(c1ccc(F)cc1)N1CCN(C(=O)C2CCCO2)CC1` (stereo not given): 29.8%. Then `Cc1cc(C)c(S(=O)(=O)NN=C2c3ccccc3[C@H]3Cc4csc[n+]4[C@@H]23)c(C)c1`, with 8.56%; and `O=C(CCN1CCCCC1)N=Nc1c(O)[nH]c2ccccc12`, with -96.3% (active).

On to `COc1ccc(-c2cc(NC(C)=O)c3ncc(-c4cc(OC)c(OC)c(OC)c4)n3c2)cn1`, for which the max response, negative = inhibition was 30.1%. Then `CCn1c(O)c(N=NC2=NC(=O)CS2)c2cc(C)ccc21`, with -90.2% (active); and `CC(C)CNC(=O)COC(=O)/C=C/c1ccccc1[N+](=O)[O-]`, with -8.96%; and `CC(C)NC(=O)C1(C)CCCCN1Cc1cccc(C(F)(F)F)c1` (stereo not given), with 0%. Next, `COc1ccc(-c2ccc(Nc3ccc(S(=O)(=O)N4CCCC4)cc3)nn2)cc1OC`: 39.5%. Next, `O=C(C=CC(=O)Nc1ccc(F)cc1F)Nc1ccc(F)cc1F`: 4.55%. In the case of `O=C(CCN1CCCCC1)Nc1ccc(F)c(F)c1`, the max response, negative = inhibition was 15.9%. `CCCCCC(=O)N1C[C@H](O)[C@@H](n2cc(COC(=O)c3ccccc3)nn2)C[C@@H]1c1ccc(C)cc1`: the max response, negative = inhibition was 8.87%. Then `CCc1nc2c(OCCc3cccc(OC)c3)cccn2c1N(C)C(=O)c1ccc(C)cc1`, with -6.67%. Next, `CC(C)(O)C#Cc1ccc(CNC[C@H]2O[C@@H](n3cnc4c(=O)[nH]c(N)nc43)[C@H](O)[C@@H]2O)s1`: 14.7%. Then `O=C1CC[C@@H](C(=O)N2CSC[C@@H]2C(=O)Nc2ccc(C(F)(F)F)cc2)N1`, with -3.96%; and `Cc1ccc(SC(CC(=O)c2ccc(C(C)(C)C)cc2)C(=O)O)cc1` (stereo not given), with -80.7% (active). For `CC(C)Oc1ccc(CN2CCC2(C)C(=O)NCc2ccc(C(F)(F)F)cc2)cc1` (stereo not given), the max response, negative = inhibition is 30.5%.

For `FC(F)(F)c1nc(-c2ccccc2)ncc1-c1nnnn1-c1ccccc1`, the max response, negative = inhibition is 16.8%. Then `CC(=O)Nc1cccc(Nc2ccc(C#N)cc2)c1`, with 1.07%; and `CN=C1C=C/C(=N/N=c2\ccn(O)cc2C)C=C1C`, with -67.8% (active); and `COCCNC(=O)C1(C)CCCN(Cc2cccc(F)c2)C1` (stereo not given), with -6.58%. Then `OC(COc1ccc2c(c1)CCC2)CN1CCN(c2cccc(Cl)c2)CC1` (stereo not given), with 0%; and `Cc1ccc(CNC(=O)Nc2nnc([C@H]3C[C@H](O)[C@@H](CO)O3)s2)cc1`, with 10.5%. Consider `COc1cccc(CN2CCN(Cc3ccc4cccc(F)c4n3)CC2CCO)c1` (stereo not given), for which the max response, negative = inhibition was -65.2% (active). Next, `COc1ccc(N2CCN(C(=O)c3cccs3)CC2)cc1`: -4.36%; `O=C(CN1CCOc2ccccc21)N1CCC(Cc2ccccc2)CC1`: 0%. Next, `COc1ccc(NC(=O)c2ccc(C#CC(C)(C)O)cc2)cc1`: -1.8%.

Source of the values: PubChem BioAssay AID652054 (National Center for Advancing Translational Sciences (NCATS), 2013).
